# Assay outcomes deposited in PubChem BioAssay by National Center for Advancing Translational Sciences (NCATS).
# In the library only some 0.83% were active in any assay of this set; here they are far more common.
# Menin-MLL FL inh = menin-MLL binding inhibition, fluorescein peptide; 290,000 tested, under 10 active; AID 1766; FP activity change, % at 61.4 µM; Fluorescence polarization, fluorescein-MLL peptide displacement from menin; active = well fitted curve in the direction sought with a large enough effect in the polarisation, not every such curve was filed as active; inconclusive = small, poorly fitted or top-dose-only effect, or effect the other way, or a change in a side signal; inactive = no such curve, though single readings can be large or run the other way; the % refers to the polarisation; also: % of control where 0% means no effect
# Menin-MLL TR inh = inhibitors of human menin-MLL interaction, mutant MLL peptide; O00255; Menin + Texas Red MLL mutant peptide, fluorescence polarization; Potency, µM (series often up to 61.6 µM), without a hit: at the highest dose FP activity change, negative = inhibition, actives largely listed as inhibitors; 0.23% of 270,000 active; AID 1768; active = well fitted inhibition curve with a large enough effect in the polarisation, with a control signal flat, not every such curve was filed as active; inconclusive = small, poorly fitted or top-dose-only effect, or effect the other way, or a change in a side signal; inactive = no such curve, though single readings can be large or run the other way; the % refers to the polarisation; also: potency is read from the fitted curve at half-maximal effect; % of control where 0% means no effect
# CtBP-E1A blk = blocks the CtBP interaction with E1A. AlphaScreen GST-E1A/His-CtBP binding, 1536-well; stronger effect = lower value. activity change, % (concentration not given with the values). AID 651724. 0.49% of 340,000 active; also: % is scaled to controls: 0 for no effect and ±100 for the full control effect
#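 Steps: dispense buffer (Tris pH 8.0, NaCl 300 mM, TCEP 1 mM, BSA, Tween 20); add 5X protein mix (GST-E1A, His-CtBP, 125 nM each); pin 23 nL compound; 2 h at 37 °C, dark; add 5X beads (50 ug/mL); 1 h; read.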
# Six1-Eya2 inh = inhibitors of human Six1/Eya2 interaction; Q15475+O00167; 0.56% of 360,000 active; AlphaScreen GST-Six1/His-Eya2 binding, biochemical; stronger effect = lower value; activity change, % (no concentration beside the values); also: % is scaled to controls: 0 for no effect and ±100 for the full control effect
# Target sequence (O00167 whole entry, looked up): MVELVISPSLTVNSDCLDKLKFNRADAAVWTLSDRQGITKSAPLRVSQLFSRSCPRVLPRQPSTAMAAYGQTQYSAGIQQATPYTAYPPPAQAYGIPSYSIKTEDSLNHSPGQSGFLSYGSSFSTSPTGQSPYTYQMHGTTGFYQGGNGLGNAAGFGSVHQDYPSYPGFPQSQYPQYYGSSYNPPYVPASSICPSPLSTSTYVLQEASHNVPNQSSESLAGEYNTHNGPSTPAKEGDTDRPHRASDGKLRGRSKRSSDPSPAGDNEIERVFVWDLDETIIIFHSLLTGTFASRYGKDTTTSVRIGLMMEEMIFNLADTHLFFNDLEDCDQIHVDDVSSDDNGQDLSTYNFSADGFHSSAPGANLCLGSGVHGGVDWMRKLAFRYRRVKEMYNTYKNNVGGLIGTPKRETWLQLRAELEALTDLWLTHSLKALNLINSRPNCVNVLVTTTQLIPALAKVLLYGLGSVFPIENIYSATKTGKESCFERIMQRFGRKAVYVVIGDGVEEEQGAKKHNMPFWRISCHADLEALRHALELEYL
# Target sequence (Q15475 whole entry, looked up): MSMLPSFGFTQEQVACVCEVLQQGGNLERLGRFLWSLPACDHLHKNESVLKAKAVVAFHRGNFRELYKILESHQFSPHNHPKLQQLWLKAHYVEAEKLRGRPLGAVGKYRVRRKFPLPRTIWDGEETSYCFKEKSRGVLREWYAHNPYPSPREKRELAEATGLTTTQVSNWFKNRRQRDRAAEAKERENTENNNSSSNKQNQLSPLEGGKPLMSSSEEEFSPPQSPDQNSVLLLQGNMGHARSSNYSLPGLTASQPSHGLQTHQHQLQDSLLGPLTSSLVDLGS
#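 Six1/Eya2 binding was read as AlphaScreen signal after compounds were pinned into GST-Six1 plus His-tagged Eya2 (5X stock 250/500 nM) in pH 8.0 Tris/NaCl/TCEP buffer, beads added, then incubated 1 h, 37 C, dark.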
# GLS inhibitor = glutaminase GLS (human) inhibition. O94925. GLS enzymatic activity, qHTS titration. 0.21% of 410,000 active. AID 624170. Potency, µM (doses to about 45.5 µM), for the others: at the top dose activity change, negative = inhibition, actives largely listed as inhibitors; active = well fitted inhibition curve with a large enough effect; inconclusive = small, poorly fitted or top-dose-only effect, or another doubt; inactive = no such curve, though single readings can be large or run the other way; also: potency is read from the fitted curve at half-maximal effect; % is scaled to controls: 0 for no effect and ±100 for the full control effect
#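 hKGA in 45 mM KH2PO4 (pH 8.2), 0.02% Tween-20 with compound, then 1mM L-Glutamine (stock as added) plus glutamate oxidase/HRP/Amplex red coupling mix. Fluorescence read initially and after 30 min at RT; signal change reflects glutamate formation.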
# CXXC DNA block = inhibitors of human MLL CXXC domain-DNA interaction | Q03164 | 0.037% of 290,000 active | MLL-CXXC / FITC-HOXA9 DNA fluorescence polarization | Potency, µM (highest dose often 115 µM), without a hit: at the highest dose activity change, negative = inhibition, hits mostly inhibitors; active = well fitted inhibition curve with a large enough effect in the polarisation, with a control signal flat, not every such curve was filed as active; inconclusive = small, poorly fitted or top-dose-only effect, or effect the other way, or a change in a side signal; inactive = no such curve, though single readings can be large or run the other way; the % refers to the polarisation; also: potency is read from the fitted curve at half-maximal effect
#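 Purified MLL-CXXC (added from a 7 uM solution) was preincubated 5 min at ambient with pinned compounds in 50 mM Tris-HCl pH 7.5, 50 mM NaCl, 1 mM DTT, 0.05% BSA. Fluorescein-labeled HOX-A9 DNA (50 nM solution) followed, 30 min, then polarization read.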
# Active calls of the source: *; ? = inconclusive; / = not tested or not shown; [ ] = remark or other dose. Rule as the data show it, unless noted: active = activity change below about -65%; inconclusive = mostly about -30% to -63%; inactive = weaker than that.
SMILES,Menin-MLL FL inh,Menin-MLL TR inh,CtBP-E1A blk,Six1-Eya2 inh,GLS inhibitor,CXXC DNA block
O=C(Nc1nccs1)C1CC=CC2CCN(Cc3ccc(Cl)c(Cl)c3)C(=O)C21 (centres undefined),1,3%,/,/,/,/
O=C(N/N=C/c1cc(Br)cc(Br)c1O)c1ccncc1,?,?,-93*,-80*,35%,35%
CC/C=C\C/C=C\C/C=C\C/C=C\C/C=C\C/C=C\CCC(=O)NCC(=O)O,-5,3%,/,/,/,/
COc1cc2[nH]c(=S)nc(NCCCOC(C)C)c2cc1OC,7,-13%,-93*,-86*,?,2%
COc1ccc2cc(CNc3ccc(C)cc3)c(=O)n(CC(=O)Nc3ccc(C)cc3Cl)c2c1,/,/,/,/,13µM*,/
COc1ccc(Nc2ccccc2NC(=O)c2ccccc2Br)cc1,-3,?,-20,-28,10µM*,-2%
Cc1cc2c(cc1NC(=O)c1ccc(C(C)(C)C)cc1)n(C)c(=O)c(=O)n2C,/,/,/,/,-3%,/
O=C(O)COc1ccccc1/C=C1\SC(=S)N(NC(=O)c2ccccc2O)C1=O,/,/,-81*,-73*,55%,/
O=C1C(NS(=O)(=O)c2cccs2)=C(N2CCN(Cc3ccccc3)CC2)C(=O)c2ccccc21,0,/,/,-72*,24%,11%
O=C(Cc1cccs1)NC1C(=O)N2C(C(=O)[O-])=C(C[n+]3ccccc3)CSC12 (centres undefined),?,37%,/,/,11µM*,5%
O=C(NCC1(c2ccccc2)CCCC1)C(=O)Nc1cccc(C(F)(F)F)c1,/,/,/,/,1%,/
O=C1O[C@H]2[C@@H](OC(O)[C@@H]2O)[C@H]1O (some centres undefined),/,/,/,/,8%,/
COc1cccc(OC)c1-c1cc(C(=O)NC2(C(=O)O)C3CC4CC(C3)CC2C4)nn1-c1ccc(C(=O)N(C)CCCN(C)C)cc1C(C)C (centres undefined),-1,-9%,/,/,/,/
Cc1ccccc1CCNC(=O)c1ccc2c(c1)c(C)c(C)n2Cc1ccccc1,/,/,/,/,-14%,/
O=C(N/N=C/c1cccc2nccnc12)c1ccccc1O,4,/,-76*,-89*,4%,28%
O=C(CCC(=O)Nc1cc(C(F)(F)F)ccc1Cl)N/N=C\c1cc([N+](=O)[O-])ccc1O,11,?,-67*,-30,-1%,-2%
O=C(NNC(=O)c1cc(S(=O)(=O)N2CCOCC2)c(Cl)cc1Cl)c1ccccc1F,/,/,-87*,-66*,-10%,/
COc1ccccc1NC(=O)C1=C(C)NC2=C(C(=O)CC(c3ccc(OC)c(OC)c3)C2)C1c1coc2ccccc2c1=O (centres undefined),8,1%,-20,-78*,7%,53%
COCc1c(C(=O)N/N=C\c2ccccn2)nnn1-c1nonc1N,-1,-12%,-70*,-74*,2%,-17%
Cc1ccc(S(=O)(=O)N2CCOCC2)cc1C(=O)Nc1nc(-c2cccnc2)cs1,-1,15%,7,0,-2%,11%
O=c1nccc(N/N=C/c2ccccc2O)[nH]1,1,1%,-92*,-75*,9%,150%
O=C(Oc1cccc(C(=S)N2CCOCC2)c1)c1ccc([N+](=O)[O-])cc1[N+](=O)[O-],-3,28%,5,-69*,-4%,14%
O=S(=O)(Cc1ccccc1)c1nnnn1C1CCCCC1,-3,1%,/,/,/,/
N#Cc1ccc2c(=O)n(-c3ccccc3)sc2c1,/,/,-11,8,?,/
CCCCCCCCCCCCCCCC[N+](C)(C)Cc1ccccc1,-9,?,/,/,32µM*,?
SMILES,Menin-MLL FL inh,Menin-MLL TR inh,CtBP-E1A blk,Six1-Eya2 inh,GLS inhibitor,CXXC DNA block
NC(=O)NC(=O)CC1S/C(=N/N=C/c2ccccc2)NC1=O (centres undefined),0,4%,-3,8,9%,0%
Cc1ccc(-n2c(-c3ccccc3)n[nH]c2=S)c(C)c1,-2,-1%,0,18,-30%,-9%
Cc1ccc(CNC(=O)c2c(C)cc(=O)oc2C)cc1,1,0%,3,-1,1%,?
C(=Nc1ccc(N2CCOCC2)cc1)c1c[nH]c2ccccc12,4,/,5,-15,11µM*,9%
COCCNC(=O)c1ccc(-c2csc(C)n2)cc1,-3,-14%,-1,-2,-1%,1%
COc1ccc(NC(=O)c2cc3cccc(OC)c3oc2=Nc2ccc(C(=O)O)cc2)cc1OC,0,?,-2,4,6.3µM*,?
O=C(c1cccc(F)c1)N1CCC2(CC1)CCN(c1ccccn1)CC2,-1,-19%,/,/,/,/
CCCC(=O)NC(c1cccs1)c1cc([N+](=O)[O-])c2cccnc2c1O (centres undefined),5,?,-85*,-90*,-3%,8%
COc1cc(NC(=O)c2cc(=O)[nH]c3ccc(S(=O)(=O)N4CCOCC4)cc23)cc(OC)c1,/,/,1,-6,-1%,/
O=C(O)c1cc(-c2ccc(/C=C3\NC(=O)N(c4ccc(Cl)cc4)C3=O)o2)ccc1Cl,?,13%,/,-19,20µM*,-3%
C=CCNC(=S)N/N=C(\C)c1ccccn1,1,-5%,-97*,-89*,31%,-6%
Cc1ccc(NC(=S)NNC(=O)c2nnn(-c3ccccc3)c2C)cc1,1,-15%,-1,-75*,24%,12%
CCN(CC)C(=O)CC(c1cc(OC)c(OC)c(OC)c1)c1c(OC)cc(OC)c2c(-c3ccccc3)cc(=O)oc12 (centres undefined),0,-2%,0,-13,11µM*,1%
O=C(CCCn1cnc([N+](=O)[O-])n1)Nc1cc(Cl)ccc1O,-1,19%,-17,-23,5%,-3%
Nc1ccc(Nc2ccccc2N)cc1,5,-15%,-24,-29,-22%,11%
COc1cc(NCCCC(C)N)c2ncccc2c1 (centres undefined),?,?,-70*,?,23%,3%
COc1ccccc1NC(C)=O,-3,6%,3,-1,0%,-1%
